Measurements: PubChem BioAssay (EPA / NIEHS)
Values joined by “and” are separate entries in the source; they are usually repeats but may differ in a detail not shown here. Identical values can stand only once. Records with an inconclusive call do not appear. The source holds several records for some structures; these can differ, active in one and inactive in another. Active and inactive are the calls of the source. Rule for the calls, unless noted: active = hit-call score of the fitted dose curve at least 0.9, where 1 is the maximum; inactive = score below 0.9.

Columns and labels:
[1] = biological target: Oxysterols receptor LXR-alpha (Homo sapiens) (UniProt Q13133); assay: ATG_LXRa_TRANS: Attagene TRANS-FACTORIAL HepG2 Assay for human Liver X Receptor alpha (LXRa) (AID 2282980; active = hit-call score of the fitted dose curve at least 0.9, where 1 is the maximum); details: HepG2 Attagene TRANS reporter, LXRa transactivation
Procedure, shortened: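 Transient HepG2 transfectants, 24 h dosing, RT-PCR/CE mRNA reporter quantitation; gain-of-signal vs DMSO.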

[2] = biological target: Oxysterols receptor LXR-beta (Homo sapiens) (UniProt P55055); assay: ATG_LXRb_TRANS: Attagene TRANS-FACTORIAL HepG2 Assay for human Liver X Receptor beta (LXRb) (AID 2282981; active = hit-call score of the fitted dose curve at least 0.9, where 1 is the maximum); details: HepG2 Attagene TRANS GAL4-LXRb reporter, mRNA
Procedure, shortened: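 Cells: HepG2, transiently transfected with GAL4-UAS reporter units plus LXRb-Gal4 fusion. Treatment: 24 h. Detection: reporter mRNA by RT-PCR, 6-FAM labelling, HpaI digestion, capillary electrophoresis.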

[3] = ATG_M_32_TRANS: Attagene TRANS-FACTORIAL HepG2 Assay for M32 Transcription Factor (Internal Marker) (AID 2282984; active = hit-call score of the fitted dose curve at least 0.9, where 1 is the maximum;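 note: transcript level of a background control reporter unit measured by RT-PCR and capillary electrophoresis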); details: HepG2 Attagene TRANS M32 internal marker reporter
Procedure, shortened: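 Using transiently transfected HepG2 cells exposed to test chemicals for 24 h, reporter transcripts are converted to labelled cDNA fragments and quantified by capillary electrophoresis. DMSO defines the activity baseline.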

[4] = biological target: Nuclear receptor subfamily 4 group A member 2 (Homo sapiens) (UniProt P43354); assay: ATG_NURR1_TRANS: Attagene TRANS-FACTORIAL HepG2 Assay for human Nuclear Receptor Related Protein 1 (NURR1) (AID 2282985; active = hit-call score of the fitted dose curve at least 0.9, where 1 is the maximum); details: HepG2 Attagene TRANS reporter, mRNA readout
Procedure, shortened: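 Cells: HepG2, transiently transfected. Exposure: 24 h. Detection: fluorescence of labelled RT-PCR products separated by capillary electrophoresis; upward fit versus DMSO.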

[5] = biological target: Transcriptional activator Myb (Homo sapiens) (UniProt P10242); assay: ATG_Myb_CIS: Attagene CIS-FACTORIAL HepG2 Assay for human Myeloblastosis (Myb) Proto-Oncogene Transcription Factor (AID 2282986); details: HepG2 Attagene CIS-FACTORIAL Myb reporter transcription; actives raise or lower the signal
Procedure, shortened: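 Transiently transfected HepG2 cells carrying a multiplexed cis-promoter reporter set report endogenous Myb activity after 24 h compound exposure. Reporter mRNA is read by RT-PCR with capillary electrophoresis of fluorescent products, fitted bidirectionally against DMSO.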

[6] = biological target: Nuclear respiratory factor 1 (Homo sapiens) (UniProt Q16656); assay: ATG_NRF1_CIS: Attagene CIS-FACTORIAL HepG2 Assay for human Nuclear Respiratory Factor 1 (NRF1) Orphan Gene (AID 2282987); details: HepG2 NRF1 cis-element reporter, Attagene multiplex; actives raise or lower the signal
Procedure, shortened: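 HepG2 cells transiently transfected with multiple cis-regulated reporter units, exposed 24 h. Reporter mRNAs measured by RT-PCR, fluorescent labelling, HpaI digestion and capillary electrophoresis; bidirectional fitting against DMSO.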

[7] = ATG_NFI_CIS: Attagene CIS-FACTORIAL HepG2 Assay for human Nuclear Factor I (NFI) (AID 2282989); details: HepG2 cis-regulatory reporter, NFI response element transcription; actives raise or lower the signal
Procedure, shortened: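 Reporter transcription driven by endogenous transcription factors in HepG2 cells; 24 h treatment. Quantitation by labelled RT-PCR fragments on capillary electrophoresis, gain- or loss-of-signal relative to DMSO.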

[8] = biological target: Myc proto-oncogene protein (Homo sapiens) (UniProt P01106); assay: ATG_Myc_CIS: Attagene CIS-FACTORIAL HepG2 Assay for human Myelocytomatosis (Myc) Proto-Oncogene Transcription Factor (AID 2282990); details: HepG2, Attagene cis-reporter transcription factor activity; actives raise or lower the signal
Procedure, shortened: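 Cells of the HepG2 human liver line bear multiple cis-driven reporter transcription units. Reporter mRNA after 24 h exposure is reverse-transcribed, amplified, labelled and resolved by capillary electrophoresis, with gain- or loss-of-signal fitting relative to DMSO.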

[9] = ATG_NRF2_ARE_CIS: Attagene CIS-FACTORIAL HepG2 Assay for human Nuclear Factor Erythroid 2 Related Factor 2 (NFR2) response to Antioxidant Response Elements (ARE) (AID 2282992); details: HepG2 Attagene ARE/NRF2 reporter, transcription factor activity; actives raise or lower the signal;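 for AC50: reporter mRNA level measured by RT-PCR and capillary electrophoresis fluorescence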
Procedure, shortened: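 Multiplexed reporter mRNA profiling in HepG2 after a 24 h chemical exposure. Curves fitted in both directions relative to DMSO negative control.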

[10] = ATG_Oct_MLP_CIS: Attagene CIS-FACTORIAL HepG2 Assay for human Octamer-Binding Transcription Factor (Oct) (AID 2282993); details: HepG2 Attagene cis-factorial Oct reporter, mRNA; actives raise or lower the signal
Procedure, shortened: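 Transfected HepG2 cells, 24 h treatment. Reporter mRNA quantified by RT-PCR–capillary electrophoresis; bidirectional fitting against DMSO.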

[11] = BSK_3C_TissueFactor: BioMAP Diversity Plus: 3C Assay for Tissue Factor Biomarker Activity (AID 2282997); details: BioMAP 3C HUVEC, tissue factor biomarker readout; actives raise or lower the signal
Procedure, shortened: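 Values derive from bidirectional curve fitting against DMSO of Tissue Factor ELISA signals, taken 24 h after dosing primary human umbilical vein endothelial cells.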

[12] = BSK_3C_uPAR: BioMAP Diversity Plus: 3C Assay for Urokinase-type plasminogen activator receptor (uPAR) Biomarker Activity (AID 2282998); details: BioMAP 3C HUVEC, uPAR biomarker ELISA; actives raise or lower the signal
Procedure, shortened: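 Readout: ELISA for surface uPAR. System: human umbilical vein endothelial primary cells, 24 h after chemical exposure. Analysis: bidirectional fit, DMSO baseline.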

[13] = BSK_3C_VCAM1: BioMAP Diversity Plus: 3C Assay for Vascular cell adhesion molecule 1 (VCAM1) Biomarker Activity (AID 2282999); details: BioMAP 3C HUVEC, VCAM1 ELISA, cytokine-stimulated; actives raise or lower the signal
Procedure, shortened: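 Endothelial cells from human umbilical vein are treated with test chemical. At 24 h, VCAM-1 is measured by ELISA, and responses in either direction are fitted relative to DMSO.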

[14] = biological target: human Peroxisome Proliferator-activated Receptor alpha (PPARa), PPARA (gene 5465) (UniProt Q07869); assay: ATG_PPARa_TRANS: Attagene TRANS-FACTORIAL HepG2 Assay for human Peroxisome Proliferator-activated Receptor alpha (PPARa) (AID 2283001; active = hit-call score of the fitted dose curve at least 0.9, where 1 is the maximum;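 for AC50: potency for gain of reporter signal over DMSO so agonist or activator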)
Procedure, shortened: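 Reporter transcripts from GAL4-UAS units in transfected HepG2 were quantified 24 h after dosing. Detection used reverse transcription, PCR, fluorescent primer extension and capillary electrophoresis, with DMSO as baseline.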

[15] = ATG_M_06_TRANS: Attagene TRANS-FACTORIAL HepG2 Assay for M06 Transcription Factor (Internal Marker) (AID 2282983; active = hit-call score of the fitted dose curve at least 0.9, where 1 is the maximum;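 note: reporter transcript level by RT-PCR then capillary electrophoresis fluorescence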); details: HepG2 Attagene TRANS M06 internal marker reporter
Procedure, shortened: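 Measured by capillary electrophoresis of fluorescently labelled RT-PCR products, this endpoint reflects reporter mRNA in HepG2 cells harbouring exogenous NR-GAL4 reporter constructs after 24 h exposure, with DMSO as baseline.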

[16] = ATG_NF_kB_CIS: Attagene CIS-FACTORIAL HepG2 Assay for human Nuclear Factor Kappa B (NF-kB) (AID 2282991); details: HepG2 Attagene cis-factorial NF-kB reporter mRNA; actives raise or lower the signal
Procedure, shortened: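 HepG2 cells transfected with cis-promoter-driven reporter units, so endogenous transcription factor activity is measured. Reporter mRNA quantified 24 h after dosing by RT-PCR and capillary electrophoresis, with bidirectional fitting against DMSO.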

[17] = biological target: Cellular tumor antigen p53 (Homo sapiens) (UniProt P04637); assay: ATG_p53_CIS: Attagene CIS-FACTORIAL HepG2 Assay for human p53 Transcription Factor (AID 2282994); details: HepG2 p53 cis-element reporter, Attagene mRNA; actives raise or lower the signal
Procedure, shortened: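 Multiplexed reporter mRNA assay in human HepG2 liver cells; cis-regulated units report endogenous factor activity. Values come from bidirectional curve fitting against DMSO negative control after 24 h treatment.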

[18] = biological target: Hepatocyte nuclear factor 4-alpha (Homo sapiens) (UniProt P41235); assay: ATG_HNF4a_TRANS: Attagene TRANS-FACTORIAL HepG2 Assay for human Hepatocyte Nuclear Factor 4 alpha (HNF4a) (AID 2282982; active = hit-call score of the fitted dose curve at least 0.9, where 1 is the maximum); details: HepG2 HNF4a transactivation reporter, mRNA readout
Procedure, shortened: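 Transfected HepG2 reporter cells are dosed for 24 h; reporter RNA is reverse-transcribed, amplified, fluorescently labelled and HpaI-digested before CE sizing. Positive-direction fit against DMSO.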

Measured: AC50

Sequence of Transcriptional activator Myb (Homo sapiens) (P10242 whole entry, looked up): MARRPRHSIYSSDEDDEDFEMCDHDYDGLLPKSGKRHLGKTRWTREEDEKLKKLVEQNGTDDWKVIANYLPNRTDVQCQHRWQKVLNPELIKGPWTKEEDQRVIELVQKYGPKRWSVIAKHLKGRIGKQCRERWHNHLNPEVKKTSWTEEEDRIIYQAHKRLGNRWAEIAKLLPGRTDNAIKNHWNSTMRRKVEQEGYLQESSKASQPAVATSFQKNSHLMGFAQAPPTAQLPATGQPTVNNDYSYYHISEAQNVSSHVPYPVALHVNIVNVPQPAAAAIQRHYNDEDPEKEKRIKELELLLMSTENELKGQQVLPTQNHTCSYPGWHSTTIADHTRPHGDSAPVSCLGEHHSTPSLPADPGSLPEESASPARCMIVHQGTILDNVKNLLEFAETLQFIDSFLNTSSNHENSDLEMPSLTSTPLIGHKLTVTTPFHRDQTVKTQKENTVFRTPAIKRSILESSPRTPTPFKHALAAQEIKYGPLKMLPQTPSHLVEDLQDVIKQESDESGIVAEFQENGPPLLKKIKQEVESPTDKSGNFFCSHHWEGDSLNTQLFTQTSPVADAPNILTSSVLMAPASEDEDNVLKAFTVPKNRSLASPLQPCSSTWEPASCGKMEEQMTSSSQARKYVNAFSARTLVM
Sequence of Hepatocyte nuclear factor 4-alpha (Homo sapiens) (P41235 whole entry, looked up): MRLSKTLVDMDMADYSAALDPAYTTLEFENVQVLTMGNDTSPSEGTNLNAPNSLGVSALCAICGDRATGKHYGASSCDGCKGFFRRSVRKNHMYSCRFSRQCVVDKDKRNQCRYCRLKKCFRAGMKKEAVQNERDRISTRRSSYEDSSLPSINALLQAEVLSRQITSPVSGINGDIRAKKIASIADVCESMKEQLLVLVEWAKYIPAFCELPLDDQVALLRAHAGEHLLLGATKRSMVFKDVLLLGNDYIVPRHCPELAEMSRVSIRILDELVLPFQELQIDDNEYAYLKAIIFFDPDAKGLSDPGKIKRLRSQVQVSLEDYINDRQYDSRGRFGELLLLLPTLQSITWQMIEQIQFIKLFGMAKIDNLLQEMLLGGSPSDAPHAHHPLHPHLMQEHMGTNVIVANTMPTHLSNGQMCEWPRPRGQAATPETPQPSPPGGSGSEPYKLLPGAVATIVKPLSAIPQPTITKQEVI
Sequence of Nuclear receptor subfamily 4 group A member 2 (Homo sapiens) (P43354 whole entry, looked up): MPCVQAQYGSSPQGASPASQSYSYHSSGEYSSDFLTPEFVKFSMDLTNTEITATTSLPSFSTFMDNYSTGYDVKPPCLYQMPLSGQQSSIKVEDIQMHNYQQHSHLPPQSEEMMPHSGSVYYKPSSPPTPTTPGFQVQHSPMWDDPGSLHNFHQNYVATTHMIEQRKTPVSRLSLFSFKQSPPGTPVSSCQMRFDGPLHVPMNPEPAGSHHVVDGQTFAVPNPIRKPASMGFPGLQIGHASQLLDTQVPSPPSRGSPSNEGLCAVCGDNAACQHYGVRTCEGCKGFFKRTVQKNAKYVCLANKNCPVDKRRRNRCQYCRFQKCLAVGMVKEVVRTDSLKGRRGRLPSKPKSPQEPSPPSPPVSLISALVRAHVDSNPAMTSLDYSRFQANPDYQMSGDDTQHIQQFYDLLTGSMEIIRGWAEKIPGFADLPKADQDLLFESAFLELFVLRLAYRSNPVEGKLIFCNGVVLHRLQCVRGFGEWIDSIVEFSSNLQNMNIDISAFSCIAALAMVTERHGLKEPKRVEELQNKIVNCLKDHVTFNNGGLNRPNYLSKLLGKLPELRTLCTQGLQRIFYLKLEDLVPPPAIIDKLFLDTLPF
Sequence of Cellular tumor antigen p53 (Homo sapiens) (P04637 whole entry, looked up): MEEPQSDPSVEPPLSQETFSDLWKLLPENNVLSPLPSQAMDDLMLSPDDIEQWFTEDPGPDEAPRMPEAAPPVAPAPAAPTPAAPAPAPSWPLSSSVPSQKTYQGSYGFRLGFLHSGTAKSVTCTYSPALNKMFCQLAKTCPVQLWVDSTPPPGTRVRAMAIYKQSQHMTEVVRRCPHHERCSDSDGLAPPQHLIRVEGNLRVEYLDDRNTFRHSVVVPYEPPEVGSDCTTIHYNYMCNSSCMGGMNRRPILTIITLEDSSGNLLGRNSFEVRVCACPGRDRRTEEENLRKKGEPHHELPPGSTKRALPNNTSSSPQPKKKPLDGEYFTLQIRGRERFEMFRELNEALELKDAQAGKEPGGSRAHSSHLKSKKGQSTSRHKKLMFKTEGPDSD
Sequence of Myc proto-oncogene protein (Homo sapiens) (P01106 whole entry, looked up): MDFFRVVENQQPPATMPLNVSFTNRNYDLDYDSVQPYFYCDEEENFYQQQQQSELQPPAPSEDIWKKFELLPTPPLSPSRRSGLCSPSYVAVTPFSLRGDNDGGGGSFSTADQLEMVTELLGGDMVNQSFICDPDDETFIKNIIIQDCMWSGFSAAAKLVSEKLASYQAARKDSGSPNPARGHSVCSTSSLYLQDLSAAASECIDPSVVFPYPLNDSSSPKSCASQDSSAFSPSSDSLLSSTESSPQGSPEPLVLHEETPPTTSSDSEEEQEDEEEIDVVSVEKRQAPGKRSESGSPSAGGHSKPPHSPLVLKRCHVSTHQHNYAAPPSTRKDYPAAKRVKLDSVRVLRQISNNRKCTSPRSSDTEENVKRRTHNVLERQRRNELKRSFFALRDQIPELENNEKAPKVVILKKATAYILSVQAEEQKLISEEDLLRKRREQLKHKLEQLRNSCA
Sequence of human Peroxisome Proliferator-activated Receptor alpha (PPARa), PPARA (gene 5465) (Q07869 whole entry, looked up, the tested form may be a part): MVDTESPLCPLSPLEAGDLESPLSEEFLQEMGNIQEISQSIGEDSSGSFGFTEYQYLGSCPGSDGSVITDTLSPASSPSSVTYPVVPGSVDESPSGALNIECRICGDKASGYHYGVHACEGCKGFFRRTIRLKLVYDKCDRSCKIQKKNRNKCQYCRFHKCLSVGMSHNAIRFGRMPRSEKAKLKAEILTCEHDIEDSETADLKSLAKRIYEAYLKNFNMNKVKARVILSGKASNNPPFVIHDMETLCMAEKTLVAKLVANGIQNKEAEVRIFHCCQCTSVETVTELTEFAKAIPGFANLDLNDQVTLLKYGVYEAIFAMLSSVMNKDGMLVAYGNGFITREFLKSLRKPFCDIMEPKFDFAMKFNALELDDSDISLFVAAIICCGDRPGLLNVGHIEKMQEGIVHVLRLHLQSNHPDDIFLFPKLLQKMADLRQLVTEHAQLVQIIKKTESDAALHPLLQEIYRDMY
Sequence of Oxysterols receptor LXR-alpha (Homo sapiens) (Q13133 whole entry, looked up): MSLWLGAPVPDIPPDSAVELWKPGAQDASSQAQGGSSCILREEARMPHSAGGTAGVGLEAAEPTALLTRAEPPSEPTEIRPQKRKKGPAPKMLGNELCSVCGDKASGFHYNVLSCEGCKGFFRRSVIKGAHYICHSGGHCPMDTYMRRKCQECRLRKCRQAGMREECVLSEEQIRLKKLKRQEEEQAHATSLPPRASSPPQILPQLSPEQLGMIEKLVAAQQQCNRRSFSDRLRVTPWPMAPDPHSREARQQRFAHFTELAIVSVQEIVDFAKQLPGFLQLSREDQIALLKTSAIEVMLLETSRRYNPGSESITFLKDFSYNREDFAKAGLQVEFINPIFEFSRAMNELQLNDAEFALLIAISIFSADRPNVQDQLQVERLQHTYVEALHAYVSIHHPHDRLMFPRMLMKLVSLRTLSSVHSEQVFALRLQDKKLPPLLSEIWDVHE
Sequence of Oxysterols receptor LXR-beta (Homo sapiens) (P55055 whole entry, looked up, the tested form may be a part): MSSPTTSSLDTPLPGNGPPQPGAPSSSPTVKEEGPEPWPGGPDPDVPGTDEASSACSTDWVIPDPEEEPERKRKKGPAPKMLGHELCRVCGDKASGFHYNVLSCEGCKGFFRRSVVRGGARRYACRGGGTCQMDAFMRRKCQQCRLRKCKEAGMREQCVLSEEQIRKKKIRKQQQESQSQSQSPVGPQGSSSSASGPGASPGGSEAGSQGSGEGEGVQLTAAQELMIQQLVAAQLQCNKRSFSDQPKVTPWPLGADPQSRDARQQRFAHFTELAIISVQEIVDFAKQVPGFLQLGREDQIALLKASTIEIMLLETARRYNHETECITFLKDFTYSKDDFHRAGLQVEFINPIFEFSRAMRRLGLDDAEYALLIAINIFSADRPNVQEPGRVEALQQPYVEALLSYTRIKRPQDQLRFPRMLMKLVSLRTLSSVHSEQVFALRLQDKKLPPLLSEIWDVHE
Sequence of Nuclear respiratory factor 1 (Homo sapiens) (Q16656 whole entry, looked up): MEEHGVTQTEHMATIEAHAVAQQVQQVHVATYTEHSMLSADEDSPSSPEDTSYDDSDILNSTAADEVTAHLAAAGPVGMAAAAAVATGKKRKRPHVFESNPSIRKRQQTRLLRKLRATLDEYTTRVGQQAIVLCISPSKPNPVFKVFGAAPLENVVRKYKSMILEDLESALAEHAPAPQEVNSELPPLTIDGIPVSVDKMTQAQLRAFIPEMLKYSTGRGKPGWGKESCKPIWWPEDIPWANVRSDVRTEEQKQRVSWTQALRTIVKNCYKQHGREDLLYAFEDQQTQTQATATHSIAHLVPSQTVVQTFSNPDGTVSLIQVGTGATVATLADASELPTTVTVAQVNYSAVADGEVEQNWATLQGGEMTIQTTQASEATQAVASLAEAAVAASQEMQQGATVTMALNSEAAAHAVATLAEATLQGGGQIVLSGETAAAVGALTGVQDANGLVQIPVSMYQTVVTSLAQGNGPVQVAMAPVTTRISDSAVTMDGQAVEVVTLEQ

Cc1[nH]nc2c1N=C(c1ccccc1Cl)c1cc([N+](=O)[O-])ccc1N2
active: [6] 1.16 µM | [7] 554 nM | [8] 353 nM | [9] 19.8 µM | [11] 3.97 µM | [12] 4.73 µM | [13] 3.03 µM
inactive: [1] | [2] | [3] | [4] | [5] | [10] | [14]

CC(C)(C)c1ccc(O)c(O)c1
inactive: [1] | [15] | [3] | [4] | [5] | [6] | [7] | [8] | [16] | [10] | [17] | [12]
active: [11] 3.97 µM | [13] 20 µM | [14] 31.7 µM [middle of 5 runs]

CC(C)C=O
inactive: [1] | [2] | [3] | [4] | [5] | [6] | [7] | [16] | [10] | [17] | [14]

Cc1ccc(S(=O)(=O)O)cc1
inactive: [1] | [18] | [15] | [3] | [4] | [5] | [6] | [7] | [8] | [9] | [10] | [17] | [14]

O=C(Nc1cccc([N+](=O)[O-])c1)c1cc2ccccc2cc1O
inactive: [1] | [2] | [4] | [5] | [6] | [7] | [8] | [10] | [17] | [14]
active: [9] 1.37 µM

Cc1cc(C(C)(C)C)c(O)c(C(C)(C)C)c1
inactive: [1] | [15] | [3] | [5] | [6] | [16] | [17]
active: [4] 820 nM | [6] 94.7 µM | [7] 51.6 µM and 20.5 µM | [8] 51 µM and 92.8 µM | [9] 57.7 µM and 60 µM | [10] 33.4 µM and 89.4 µM

OCC(CO)(CBr)CBr
inactive: [1] | [18] | [3] | [4] | [5] | [6] | [7] | [8] | [16] | [9] | [10] | [11] | [12] | [13]

O=C(Nc1ccc(Cl)c(Cl)c1)c1cc(Cl)cc(Cl)c1O
active: [9] 0.522 µM | [10] 1.11 µM | [17] 10.9 µM | [14] 4.32 µM
inactive: [1] | [18] | [15] | [3] | [4] | [5] | [6] | [7] | [8]
